These results are taken from PubChem BioAssay.

For some assays here: Measured potencies and affinities stand elsewhere. The source made the active and inactive calls.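 How the source made its calls, unless noted: active means earlier screen potentiator hit that boosts the TRPC4 ion channel at some dose, with a dose response; inactive means no potentiation, no dose response, or not a prior hit.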

In experiment [1] the test system is TRPC4 beta (transient receptor potential cation channel C4), mouse. As to the kind of experiment: activators of mouse TRPC4 channel, confirmation, cell-based, Fluo4 calcium, HEK293 TRPC4beta/mu-opioid, duplicates, 10 µM (AID 2426;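 active means fluorescence ratio normalized to control raised more than 50% in primary screen plus both repeat runs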). The conditions noted are these: Fluo4 calcium fluorescence, at 10 µM; active compounds read high.
Experiment [2] concerns transient receptor potential cation channel C4 beta (TRPC4), mouse. As to the kind of experiment: activators of mouse TRPC4 channel, confirmation, cell-based, second round, Fluo4, HEK293 TRPC4beta/mu-opioid, 1 µM (AID 2461;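 active means primary screen active and over 50% activation in each of two duplicate runs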). Particulars: Fluo4 calcium fluorescence, at 1 µM; active compounds read high.
In experiment [3] the test system is TRPC4 (transient receptor potential cation channel C4 beta), mouse. As to the kind of experiment: positive allosteric modulators of mouse TRPC4, confirmation, cell-based, second round, Fluo-4, HEK293 TRPC4beta/mu-opioid, 1 µM (AID 2554;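 active means primary screen hit whose fluorescence ratio, in both repeats, exceeds the weak agonist control mean by 3 SD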). The conditions noted are these: DAMGO EC20, Fluo-4 calcium flux, at 1 µM; active compounds read high. In general terms: Calcium assays in cells follow changes in intracellular calcium, usually with a dye or a luminescent sensor.

The test system of experiment [4] is TRPC4 beta (transient receptor potential cation channel C4), mouse. As to the kind of experiment: positive allosteric modulators of mouse TRPC4, confirmation, cell-based, Fluo-4, HEK293 TRPC4beta/mu-opioid (AID 2555;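 active means primary screen hit whose calcium fluorescence ratio, in both repeats, exceeds the weak agonist control mean by 3 SD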). Particulars: DAMGO EC20, Fluo-4 calcium flux, at 10 µM; active compounds read high.
The target of experiment [5] is Short transient receptor potential channel 4 (Mus musculus) (UniProt Q9QUQ5). As to the kind of experiment: inhibitors of mouse TRPC4 channel, confirmation, cell-based, Fluo4, HEK293 TRPC4beta/mu-opioid (AID 2636;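 active means calcium signal cut by more than 3 SD below the full-agonist control yet still positive, in both repeats and the earlier primary screen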). Particulars: DAMGO, Fluo4 calcium flux, at 10 µM; active compounds read high.
Sequence of Short transient receptor potential channel 4 (Mus musculus) (Q9QUQ5 whole entry, looked up): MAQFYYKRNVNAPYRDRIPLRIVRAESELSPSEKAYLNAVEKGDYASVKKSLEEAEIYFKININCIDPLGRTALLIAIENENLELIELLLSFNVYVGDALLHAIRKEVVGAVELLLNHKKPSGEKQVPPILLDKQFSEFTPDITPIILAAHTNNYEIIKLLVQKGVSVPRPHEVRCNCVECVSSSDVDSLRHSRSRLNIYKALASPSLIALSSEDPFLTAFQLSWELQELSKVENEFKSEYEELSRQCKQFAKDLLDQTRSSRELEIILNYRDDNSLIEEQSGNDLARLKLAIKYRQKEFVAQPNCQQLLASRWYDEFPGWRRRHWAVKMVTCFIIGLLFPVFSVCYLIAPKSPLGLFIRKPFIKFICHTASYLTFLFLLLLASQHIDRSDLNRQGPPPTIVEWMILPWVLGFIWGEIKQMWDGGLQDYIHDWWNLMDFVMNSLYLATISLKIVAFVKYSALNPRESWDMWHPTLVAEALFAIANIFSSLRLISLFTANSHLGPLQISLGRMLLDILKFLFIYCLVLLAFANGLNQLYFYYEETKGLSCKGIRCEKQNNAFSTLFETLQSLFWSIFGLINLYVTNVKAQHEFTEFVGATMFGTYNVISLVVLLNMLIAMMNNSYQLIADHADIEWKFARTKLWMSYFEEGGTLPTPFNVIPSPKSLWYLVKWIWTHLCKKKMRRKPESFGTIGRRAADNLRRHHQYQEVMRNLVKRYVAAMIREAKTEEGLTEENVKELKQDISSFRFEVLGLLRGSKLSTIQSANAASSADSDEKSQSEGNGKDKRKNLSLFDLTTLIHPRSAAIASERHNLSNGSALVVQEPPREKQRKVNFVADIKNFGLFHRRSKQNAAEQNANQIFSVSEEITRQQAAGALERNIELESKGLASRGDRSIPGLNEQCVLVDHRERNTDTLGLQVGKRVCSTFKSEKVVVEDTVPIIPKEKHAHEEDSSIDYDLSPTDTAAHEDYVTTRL
The target is the same in experiment [6]. As to the kind of experiment: inhibitors of mouse TRPC4 channel, confirmation, cell-based, second round, Fluo4, HEK293 TRPC4beta/mu-opioid, 1 µM (AID 2637;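 active means calcium signal ratio cut to more than 3 SD under the fully stimulated control mean yet still positive, in both repeats and the primary screen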;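 on inhibition: percent of integrated ratio relative to wells lacking test compound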). Particulars: Fluo4 calcium flux, DAMGO, at 1 µM; active compounds read high.
For experiment [7] the target is unchanged. As to the kind of experiment: mouse TRPC4 channel activators, dose response, cell-based, HEK293 TRPC4/mu-opioid, Fluo-4 calcium (AID 434937;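 active means primary screen activator hit with a dose response curve and TRPC4 channel activation at any tested dose; inactive means no activation, no dose response, or not a primary hit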).
For experiment [8] the target is unchanged. As to the kind of experiment: TRPC4 positive allosteric modulators, dose response, cell-based, HEK293 TRPC4/mu-opioid, Fluo-4 calcium, EC20 DAMGO (AID 434941).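 Further: calcium entry triggered by an EC20 dose of DAMGO at the co-expressed mu-opioid receptor.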
For experiment [9], the target named is Short transient receptor potential channel 6 (Mus musculus) (UniProt Q61143). As to the kind of experiment: inhibition of mouse TRPC6 channel, confirmation, selectivity assay for TRPC4 inhibitor project, cell-based, HEK293, membrane potential dye, duplicate (AID 434948;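 active means active in primary screen and both duplicates, each dropping signal beyond three positive-control SD with fluorescence still positive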). The conditions noted are these: HEK293 TRPC6, membrane potential dye fluorescence, at 10 µM, stimulated with maximal-effect acetylcholine; active compounds read high.
Sequence of Short transient receptor potential channel 6 (Mus musculus) (Q61143 whole entry, looked up): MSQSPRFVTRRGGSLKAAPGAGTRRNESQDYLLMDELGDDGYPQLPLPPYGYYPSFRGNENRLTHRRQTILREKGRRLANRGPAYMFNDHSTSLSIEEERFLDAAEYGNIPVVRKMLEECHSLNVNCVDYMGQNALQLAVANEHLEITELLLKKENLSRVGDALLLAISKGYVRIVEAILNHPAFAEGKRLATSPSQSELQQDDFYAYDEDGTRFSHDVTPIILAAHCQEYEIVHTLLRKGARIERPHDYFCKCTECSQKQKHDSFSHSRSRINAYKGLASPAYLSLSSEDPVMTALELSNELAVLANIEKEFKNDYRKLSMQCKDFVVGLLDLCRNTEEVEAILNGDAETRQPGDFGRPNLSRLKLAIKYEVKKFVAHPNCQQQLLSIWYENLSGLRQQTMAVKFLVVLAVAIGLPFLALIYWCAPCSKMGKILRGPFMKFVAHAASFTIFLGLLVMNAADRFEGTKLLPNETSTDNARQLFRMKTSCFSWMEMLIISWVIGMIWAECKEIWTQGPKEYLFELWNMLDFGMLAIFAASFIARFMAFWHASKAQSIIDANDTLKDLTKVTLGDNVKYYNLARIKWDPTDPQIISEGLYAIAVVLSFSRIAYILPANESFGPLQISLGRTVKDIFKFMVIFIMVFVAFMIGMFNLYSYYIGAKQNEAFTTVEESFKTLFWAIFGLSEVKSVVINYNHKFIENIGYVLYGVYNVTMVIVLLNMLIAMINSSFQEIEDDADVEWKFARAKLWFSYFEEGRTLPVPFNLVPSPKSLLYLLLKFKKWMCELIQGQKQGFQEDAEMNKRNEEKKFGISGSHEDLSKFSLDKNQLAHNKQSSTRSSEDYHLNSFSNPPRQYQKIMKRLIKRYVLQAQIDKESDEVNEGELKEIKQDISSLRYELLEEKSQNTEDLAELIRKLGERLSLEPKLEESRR

For experiment [10] the target is unchanged. As to the kind of experiment: activation of mouse TRPC6 channel, confirmation, selectivity assay for TRPC4 activator project, cell-based, HEK293, membrane potential dye, duplicate (AID 434950;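 active means membrane potential signal rise above negative control mean plus 3 SD in both duplicates, also active in the earlier TRPC4 screen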). Particulars: HEK293 TRPC6, membrane potential fluorescence, at 10 µM; active compounds read high.
For experiment [11] the target is unchanged. As to the kind of experiment: TRPC6 potentiation by TRPC4 potentiator hits, confirmation, selectivity assay for TRPC4 potentiator project, HEK293 cells, membrane potential dye, duplicate (AID 434952;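 active means compound raising the membrane signal above positive-control mean plus 3 SD in both repeats, and a primary screen hit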). The conditions noted are these: HEK293 TRPC6, membrane potential dye fluorescence, at 10 µM, maximal acetylcholine added after compound; active compounds read high.

Experiment [12] deals with Short transient receptor potential channel 4 (Mus musculus) (UniProt Q9QUQ5). As to the kind of experiment: calcium flux activators in TRPC4/5HT1a cells, counter-screen for TRPC4 activator project, cell-based, second counter screen, HEK293 TRPC4/5HT1a, Fluo-4 (AID 434977;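 active means calcium signal rise above buffer-control mean plus 5 SD in both duplicates, and also a hit in the primary screen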). The conditions noted are these: Fluo-4 calcium flux, at 10 µM; active compounds read high.
Experiment [13] in a line: calcium flux inhibitors in TRPC4/5HT1a cells, confirmation, counter-screen for TRPC4 inhibitor project, cell-based, second counter screen, HEK293 TRPC4/5HT1a, Fluo-4 (AID 434978;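 active means primary screen active whose calcium signal fell more than 3 SD beyond the full-serotonin control mean in both duplicate plates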;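 on outcome: serotonin given first at submaximal then at maximal dose after compound preincubation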). The conditions noted are these: Fluo-4 calcium flux, at 10 µM, serotonin added to trigger calcium flux; active compounds read high.
In experiment [14] the test system is TRPC4 (mouse), co-expressed with 5HT1a in HEK293. As to the kind of experiment: calcium flux potentiators in TRPC4/5HT1a cells, confirmation, counter-screen for TRPC4 potentiator project, cell-based, second counter screen, HEK293 TRPC4/5HT1a, Fluo-4 (AID 434979;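 active means signal rise over 3 SD above mean of control wells given weak agonist, in both repeats and first screen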). Particulars: Fluo-4 calcium flux, at 10 µM, serotonin added at its EC20 dose; active compounds read high.

Experiment [15] is described as follows: calcium flux activation in mu-opioid HEK293 cells, confirmation, counter-screen for TRPC4 activator project, cell-based, HEK293 mu-opioid receptor line (AID 449723;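 active means hit in primary screen, with calcium signal over 5 SD above buffer well mean in both duplicates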;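 further: counter screen cells carry the mu-opioid receptor alone and lack TRPC4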). The conditions noted are these: Fluo-4 calcium fluorescence, at 10 µM; active compounds read high.
Experiment [16] can be described thus: calcium flux enhancement in mu-opioid HEK293 cells, confirmation, counter-screen for TRPC4 allosteric potentiator project, cell-based, HEK293 mu-opioid receptor line (AID 449724;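 active means calcium signal rise more than 3 SD above the low-dose agonist control mean, in both duplicate plates and the primary screen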;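 further: HEK293 cells carrying mu-opioid receptor only with no TRPC4 channel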). Particulars: Fluo-4 calcium flux, at 10 µM, compound added before EC20 DAMGO stimulus; active compounds read high.

In general, inhibition refers to the change of the read-out against control, counted positive when it falls.

For the compound `Oc1c(CN2CCCCC2)cc(Br)c2cccnc12`, the result in experiment [1], in experiment [2], in [3], in experiment [4], in experiment [6] and in experiment [7] was inactive. For the same compound, the outcome in experiment [8], in experiment [9], in [10], in experiment [11], in experiment [12] and in experiment [14] was inactive. For the same compound, the result in experiment [15] and in experiment [16] was inactive. Moreover, the inhibition is 93% (active) in [5] and 4.44% (active) in experiment [13].

Turning to `CN(C)C(CNC(=O)CCc1nc2ccccc2s1)c1ccccc1` (stereo not drawn), the outcome in [1], in [2], in experiment [3], in [4], in [7] and in experiment [8] was inactive. Besides, the compound was called inactive in [9], in experiment [10], in [11], in [12], in experiment [13] and in [14]. Moreover, the outcome in [15] and in experiment [16] was inactive. The inhibition was 96% (active) in [5] and 86% (active) in experiment [6].

Turning to `CCN(CC)c1nc2ccccc2c(N)c1-c1ccccc1`, the outcome in experiment [1], in experiment [2], in experiment [3], in experiment [4], in experiment [6] and in experiment [7] was inactive. Also, the result in experiment [8], in [10], in experiment [11], in [12], in experiment [14] and in [15] was inactive. For the same compound, the outcome in [16] was inactive. Besides, the inhibition in [5] was 89% (active); in experiment [9], 37.5% (active); in experiment [13] it was 33.1% (active).

On to `CC1CCN(CCCOc2ccc(OCc3ccccc3)cc2)CC1`, for which the outcome in [1], in experiment [2], in experiment [3], in experiment [4], in experiment [6] and in experiment [7] was inactive. The result in experiment [8], in experiment [9], in [10], in experiment [11], in experiment [12] and in experiment [14] was inactive. In addition, the outcome in experiment [15] and in [16] was inactive. Moreover, the inhibition was 96% (active) in [5] and 22.7% (active) in experiment [13].

With `CCCCCn1c2c(c(=N)c3ccccc31)CCC2`, the outcome in experiment [1], in experiment [2], in [3], in [4], in [7] and in experiment [8] was inactive. For the same compound, the call in experiment [10], in experiment [11], in [12], in experiment [14], in experiment [15] and in experiment [16] was inactive. The inhibition was 96% (active) in experiment [5], 75% (active) in experiment [6], 1.5% (active) in experiment [9] and 13.9% (active) in experiment [13].

For the compound `COc1ccc(Nc2cc(C)nc3ccccc23)cc1`, the outcome in [1], in experiment [2], in [3], in experiment [4], in experiment [6] and in experiment [7] was inactive. The outcome in [8], in [10], in experiment [11], in experiment [12], in experiment [14] and in experiment [15] was inactive. In experiment [16], the outcome was inactive. Besides, the values for the inhibition in [5], in experiment [9] and in [13] were 86% (active), 39% (active) and 28.9% (active), respectively.

Consider `CN(Cc1ccccc1)C(=O)CSc1nnc(-c2ccco2)n1-c1ccccc1`, for which the result in experiment [1], in experiment [2], in [3], in experiment [4], in experiment [7] and in experiment [8] was inactive. Besides, the compound was called inactive in experiment [9], in experiment [10], in experiment [11], in experiment [12], in [13] and in [14]. The result in [15] and in experiment [16] was inactive. Moreover, the inhibition in experiment [5] was 71% (active); in [6], 43% (active).

`O=C(C[n+]1cc(-c2ccc(Cl)c(Cl)c2)n2c1CCC2)N1c2ccccc2Sc2ccccc21`: the outcome in experiment [1], in experiment [2], in experiment [3], in experiment [4], in [6] and in experiment [7] was inactive. For the same compound, the result in experiment [8], in [10], in experiment [11], in experiment [12], in experiment [14] and in [15] was inactive. Further, the result in [16] was inactive. Further, the results for the inhibition in experiment [5], in experiment [9] and in experiment [13] were 75% (active), 53.5% (active) and 18.7% (active), respectively.
